# Measurements reported in article PMC7862700, “An all-to-all approach to the identification of sequence-specific readers for epigenetic DNA modifications on cytosine”.
# What was measured:
# Test in all cases: DAPPL (digital affinity profiling via proximity ligation, sequencing); 10 mM Tris-HCl pH 7.5, 50 mM NaCl, 1 mM DTT, 4% glycerol, room temperature, 30 min; GST-TFs on glutathione beads, 16-mer random dsDNA library, 0.1% formaldehyde crosslink after washing; high values mean tight binding
# FLI1 = target: T1, FLI1 (Homo sapiens, UniProt Q01543 1-452); settings: protein: recombinant; tags: N-terminal GST; dsDNA, one strand shown
# T1 sequence: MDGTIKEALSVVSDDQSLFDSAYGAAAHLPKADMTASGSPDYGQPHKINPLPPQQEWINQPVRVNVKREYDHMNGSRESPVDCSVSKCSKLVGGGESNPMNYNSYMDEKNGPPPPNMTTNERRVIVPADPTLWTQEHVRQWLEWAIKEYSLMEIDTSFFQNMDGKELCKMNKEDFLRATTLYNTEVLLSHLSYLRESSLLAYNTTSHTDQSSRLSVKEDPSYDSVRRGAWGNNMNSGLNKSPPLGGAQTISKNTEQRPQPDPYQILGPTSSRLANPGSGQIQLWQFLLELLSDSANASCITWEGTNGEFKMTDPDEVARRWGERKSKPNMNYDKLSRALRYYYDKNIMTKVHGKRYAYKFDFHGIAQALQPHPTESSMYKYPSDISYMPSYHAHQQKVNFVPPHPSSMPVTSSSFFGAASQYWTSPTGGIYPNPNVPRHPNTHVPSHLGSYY
# Method in brief: (§1)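 Human transcription factors fused to GST were expressed in yeast, captured on glutathione beads, given DNA barcodes and pooled with a GST-only negative control. Pools were incubated with 200 nmole of a 16-mer random double-stranded DNA library in Tris/NaCl/DTT/glycerol buffer at room temperature for 30 min. They were then washed, crosslinked with 0.1% formaldehyde, proximity-ligated (BsaI/T4 ligase, 1 h, 37 °C), PCR-amplified and sequenced on an Illumina NextSeq500. Binding signal is each 6-mer's read frequency for a factor divided by its frequency for the GST control.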
# ELK1 = target: T2, ELK1 (Homo sapiens, UniProt P19419 1-428); settings: protein: recombinant; tags: N-terminal GST; dsDNA, one strand shown
# T2 sequence: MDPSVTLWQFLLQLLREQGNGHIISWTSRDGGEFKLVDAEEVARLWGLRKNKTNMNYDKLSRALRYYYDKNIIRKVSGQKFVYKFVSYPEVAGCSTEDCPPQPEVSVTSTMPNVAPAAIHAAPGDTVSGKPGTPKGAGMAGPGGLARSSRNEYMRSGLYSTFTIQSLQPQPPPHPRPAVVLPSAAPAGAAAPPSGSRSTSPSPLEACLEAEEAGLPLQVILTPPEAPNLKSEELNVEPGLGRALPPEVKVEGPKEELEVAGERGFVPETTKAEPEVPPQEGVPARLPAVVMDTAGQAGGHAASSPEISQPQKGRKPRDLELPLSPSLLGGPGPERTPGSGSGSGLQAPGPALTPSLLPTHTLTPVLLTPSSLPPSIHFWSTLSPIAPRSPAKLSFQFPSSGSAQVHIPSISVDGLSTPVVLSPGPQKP
# Method in brief: as §1
# GABPA = target: T3, GABPA (Homo sapiens, UniProt Q06546 1-454); settings: protein: recombinant; tags: N-terminal GST; dsDNA, one strand shown
# T3 sequence: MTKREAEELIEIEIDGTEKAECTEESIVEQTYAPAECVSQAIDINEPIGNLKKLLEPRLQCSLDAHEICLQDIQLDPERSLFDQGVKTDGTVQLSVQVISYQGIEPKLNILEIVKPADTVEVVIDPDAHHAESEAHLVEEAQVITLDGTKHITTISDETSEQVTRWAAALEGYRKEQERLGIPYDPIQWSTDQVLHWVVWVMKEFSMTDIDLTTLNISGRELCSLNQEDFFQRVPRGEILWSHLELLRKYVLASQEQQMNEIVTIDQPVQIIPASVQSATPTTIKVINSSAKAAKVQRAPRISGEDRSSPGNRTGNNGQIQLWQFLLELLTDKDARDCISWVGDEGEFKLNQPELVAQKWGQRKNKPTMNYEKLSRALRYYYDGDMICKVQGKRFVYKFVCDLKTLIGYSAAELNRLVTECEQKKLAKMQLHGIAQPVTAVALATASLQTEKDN
# Method in brief: as §1
# ERG = target: T4, ERG (Homo sapiens, UniProt P11308 1-479); settings: protein: recombinant; tags: N-terminal GST; dsDNA, one strand shown
# T4 sequence: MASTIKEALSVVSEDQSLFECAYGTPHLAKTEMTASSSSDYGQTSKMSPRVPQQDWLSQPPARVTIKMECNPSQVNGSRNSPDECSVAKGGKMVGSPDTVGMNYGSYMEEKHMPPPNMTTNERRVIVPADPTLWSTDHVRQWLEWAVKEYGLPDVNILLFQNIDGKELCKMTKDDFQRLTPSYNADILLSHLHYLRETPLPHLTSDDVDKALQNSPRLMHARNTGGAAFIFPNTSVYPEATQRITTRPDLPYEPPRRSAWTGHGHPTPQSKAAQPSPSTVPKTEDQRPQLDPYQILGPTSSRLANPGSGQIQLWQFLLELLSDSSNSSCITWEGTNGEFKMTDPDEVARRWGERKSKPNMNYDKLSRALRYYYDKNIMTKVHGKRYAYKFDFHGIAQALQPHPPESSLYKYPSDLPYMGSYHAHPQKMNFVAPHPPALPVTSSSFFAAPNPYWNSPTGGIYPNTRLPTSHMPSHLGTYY
# Method in brief: as §1
# ELF1 = ELF1 (Homo sapiens, UniProt P32519 1-619); settings: protein: recombinant; tags: N-terminal GST; dsDNA, one strand shown
# Sequence of ELF1 (P32519 whole entry): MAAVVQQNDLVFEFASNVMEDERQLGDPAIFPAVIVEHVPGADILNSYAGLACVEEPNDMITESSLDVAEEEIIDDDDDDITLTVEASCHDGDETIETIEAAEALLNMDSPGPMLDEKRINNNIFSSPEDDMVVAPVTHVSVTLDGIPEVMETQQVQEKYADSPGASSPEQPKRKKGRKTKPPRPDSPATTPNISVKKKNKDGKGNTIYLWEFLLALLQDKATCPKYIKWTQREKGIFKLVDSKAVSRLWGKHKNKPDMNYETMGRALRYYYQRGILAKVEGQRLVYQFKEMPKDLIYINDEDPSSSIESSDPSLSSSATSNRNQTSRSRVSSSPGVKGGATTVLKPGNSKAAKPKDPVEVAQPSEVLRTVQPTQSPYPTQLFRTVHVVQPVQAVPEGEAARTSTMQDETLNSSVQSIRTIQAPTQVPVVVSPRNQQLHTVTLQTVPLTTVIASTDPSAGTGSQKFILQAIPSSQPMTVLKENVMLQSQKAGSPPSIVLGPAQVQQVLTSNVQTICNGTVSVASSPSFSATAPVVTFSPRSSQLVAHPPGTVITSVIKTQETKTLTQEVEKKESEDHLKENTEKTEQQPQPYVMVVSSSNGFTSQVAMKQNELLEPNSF
# Method in brief: as §1
# EHF = target: T5, EHF (Homo sapiens, UniProt Q9NZC4 1-300); settings: protein: recombinant; tags: N-terminal GST; dsDNA, one strand shown
# T5 sequence: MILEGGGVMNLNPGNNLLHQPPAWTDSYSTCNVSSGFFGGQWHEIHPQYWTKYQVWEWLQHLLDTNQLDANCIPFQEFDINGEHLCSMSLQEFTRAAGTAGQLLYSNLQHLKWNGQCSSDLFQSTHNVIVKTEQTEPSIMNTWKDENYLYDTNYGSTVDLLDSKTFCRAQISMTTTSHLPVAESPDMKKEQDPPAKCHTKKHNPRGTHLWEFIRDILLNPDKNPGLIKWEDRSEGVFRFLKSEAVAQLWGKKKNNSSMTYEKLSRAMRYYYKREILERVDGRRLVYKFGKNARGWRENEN
# Method in brief: as §1
# SPI1 = SPI1 (Homo sapiens, UniProt P17947 1-270); settings: protein: recombinant; tags: N-terminal GST; dsDNA, one strand shown
# Method in brief: as §1
# SPIB = SPIB (Homo sapiens, UniProt Q01892 1-262); settings: protein: recombinant; tags: N-terminal GST; dsDNA, one strand shown
# Sequence of SPIB (Q01892 whole entry): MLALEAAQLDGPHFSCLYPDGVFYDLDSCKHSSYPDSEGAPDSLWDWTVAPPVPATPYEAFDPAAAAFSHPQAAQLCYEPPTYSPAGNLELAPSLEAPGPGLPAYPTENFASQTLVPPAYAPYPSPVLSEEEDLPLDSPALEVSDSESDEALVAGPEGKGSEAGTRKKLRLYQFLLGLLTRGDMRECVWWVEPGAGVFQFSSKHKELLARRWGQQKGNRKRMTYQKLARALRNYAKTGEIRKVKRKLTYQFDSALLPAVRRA
# Method in brief: as §1
# ELK3 = target: T6, ELK3 (Homo sapiens, UniProt P41970 1-407); settings: protein: recombinant; tags: N-terminal GST; dsDNA, one strand shown
# T6 sequence: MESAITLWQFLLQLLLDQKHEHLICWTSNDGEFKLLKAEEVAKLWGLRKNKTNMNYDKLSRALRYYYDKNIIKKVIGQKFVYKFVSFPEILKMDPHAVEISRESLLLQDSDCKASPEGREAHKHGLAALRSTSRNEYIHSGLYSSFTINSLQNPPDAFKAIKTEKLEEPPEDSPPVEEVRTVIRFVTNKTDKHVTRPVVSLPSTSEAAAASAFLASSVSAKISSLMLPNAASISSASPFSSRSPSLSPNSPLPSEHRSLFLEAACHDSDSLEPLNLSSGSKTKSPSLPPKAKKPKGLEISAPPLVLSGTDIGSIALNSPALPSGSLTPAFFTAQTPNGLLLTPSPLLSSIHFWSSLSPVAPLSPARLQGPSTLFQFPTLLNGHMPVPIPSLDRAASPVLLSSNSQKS
# Method in brief: as §1
# FEV = target: T7, FEV (Homo sapiens, UniProt Q99581 1-238); settings: protein: recombinant; tags: N-terminal GST; dsDNA, one strand shown
# T7 sequence: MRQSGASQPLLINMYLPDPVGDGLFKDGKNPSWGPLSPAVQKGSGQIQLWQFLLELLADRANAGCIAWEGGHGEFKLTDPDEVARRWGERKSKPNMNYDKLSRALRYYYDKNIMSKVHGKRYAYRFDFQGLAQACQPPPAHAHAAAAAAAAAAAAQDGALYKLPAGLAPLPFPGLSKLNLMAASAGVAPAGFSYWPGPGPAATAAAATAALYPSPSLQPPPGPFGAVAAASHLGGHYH
# Method in brief: as §1
# ETV5 = ETV5 (Homo sapiens, UniProt P41161 1-510); settings: protein: recombinant; tags: N-terminal GST; dsDNA, one strand shown
# Sequence of ETV5 (P41161 whole entry): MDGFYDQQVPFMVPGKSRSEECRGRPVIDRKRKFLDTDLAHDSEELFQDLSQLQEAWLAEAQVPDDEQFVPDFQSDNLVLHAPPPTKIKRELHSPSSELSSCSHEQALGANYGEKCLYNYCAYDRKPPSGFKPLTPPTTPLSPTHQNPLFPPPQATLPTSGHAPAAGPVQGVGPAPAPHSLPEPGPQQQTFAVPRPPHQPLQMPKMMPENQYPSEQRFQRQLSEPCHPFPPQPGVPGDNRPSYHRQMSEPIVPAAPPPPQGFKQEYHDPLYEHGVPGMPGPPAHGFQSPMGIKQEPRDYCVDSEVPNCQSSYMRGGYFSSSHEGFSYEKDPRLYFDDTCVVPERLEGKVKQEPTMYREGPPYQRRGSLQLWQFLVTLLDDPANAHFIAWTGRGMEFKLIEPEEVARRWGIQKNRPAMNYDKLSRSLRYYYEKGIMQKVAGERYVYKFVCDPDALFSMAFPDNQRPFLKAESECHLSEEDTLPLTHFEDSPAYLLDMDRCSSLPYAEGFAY
# Method in brief: as §1
# HSF1 = HSF1 (Homo sapiens, UniProt Q00613 1-529); settings: protein: recombinant; tags: N-terminal GST; chain copies: 3; dsDNA, one strand shown
# Sequence of HSF1 (Q00613 whole entry): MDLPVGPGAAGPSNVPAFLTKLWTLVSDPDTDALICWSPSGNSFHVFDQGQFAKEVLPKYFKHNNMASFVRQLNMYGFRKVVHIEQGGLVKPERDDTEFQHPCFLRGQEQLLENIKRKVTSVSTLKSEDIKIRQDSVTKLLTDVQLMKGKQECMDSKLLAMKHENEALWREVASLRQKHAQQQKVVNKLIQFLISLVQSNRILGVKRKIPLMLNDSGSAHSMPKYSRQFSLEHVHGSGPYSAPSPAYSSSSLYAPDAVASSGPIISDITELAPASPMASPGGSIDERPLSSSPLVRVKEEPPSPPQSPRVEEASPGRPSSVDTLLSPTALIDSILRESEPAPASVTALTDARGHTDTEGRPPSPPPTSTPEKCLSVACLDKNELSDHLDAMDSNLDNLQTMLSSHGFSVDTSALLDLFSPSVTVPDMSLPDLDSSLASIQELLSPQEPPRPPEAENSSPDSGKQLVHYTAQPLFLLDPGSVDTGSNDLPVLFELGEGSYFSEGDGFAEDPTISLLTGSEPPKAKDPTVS
# Method in brief: as §1
# SPIC = target: T8, SPIC (Homo sapiens, UniProt Q8N5J4 1-248); settings: protein: recombinant; tags: N-terminal GST; dsDNA, one strand shown
# T8 sequence: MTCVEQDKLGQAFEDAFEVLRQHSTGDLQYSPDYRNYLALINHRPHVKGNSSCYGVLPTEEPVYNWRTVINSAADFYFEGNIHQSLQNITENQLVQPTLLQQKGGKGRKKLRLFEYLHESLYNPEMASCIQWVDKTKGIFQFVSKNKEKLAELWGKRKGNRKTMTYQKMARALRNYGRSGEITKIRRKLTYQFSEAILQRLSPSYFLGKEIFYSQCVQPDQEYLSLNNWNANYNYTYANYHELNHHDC
# Method in brief: as §1
# ELF4 = ELF4 (Homo sapiens, UniProt Q99607 1-663); settings: protein: recombinant; tags: N-terminal GST; dsDNA, one strand shown
# Sequence of ELF4 (Q99607 whole entry): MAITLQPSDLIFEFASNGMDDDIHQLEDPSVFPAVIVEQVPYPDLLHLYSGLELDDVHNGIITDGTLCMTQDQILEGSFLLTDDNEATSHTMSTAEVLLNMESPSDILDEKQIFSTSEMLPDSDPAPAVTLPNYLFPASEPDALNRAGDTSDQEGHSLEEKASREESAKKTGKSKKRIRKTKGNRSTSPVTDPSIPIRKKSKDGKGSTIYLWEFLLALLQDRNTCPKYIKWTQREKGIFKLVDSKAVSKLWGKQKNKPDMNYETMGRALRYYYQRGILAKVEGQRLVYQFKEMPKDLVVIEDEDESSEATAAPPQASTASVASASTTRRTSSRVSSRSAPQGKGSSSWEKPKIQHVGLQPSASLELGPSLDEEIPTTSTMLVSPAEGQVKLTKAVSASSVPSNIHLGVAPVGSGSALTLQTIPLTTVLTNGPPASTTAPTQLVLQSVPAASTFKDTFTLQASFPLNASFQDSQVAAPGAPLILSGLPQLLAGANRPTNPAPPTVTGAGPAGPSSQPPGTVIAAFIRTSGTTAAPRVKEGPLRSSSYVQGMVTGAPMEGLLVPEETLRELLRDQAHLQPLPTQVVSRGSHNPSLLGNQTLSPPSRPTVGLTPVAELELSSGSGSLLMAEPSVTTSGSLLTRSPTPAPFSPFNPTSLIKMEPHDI
# Method in brief: as §1
# ELK4 = target: T9, ELK4 (Homo sapiens, UniProt P28324-2 1-405); settings: protein: recombinant; tags: N-terminal GST; dsDNA, one strand shown
# T9 sequence: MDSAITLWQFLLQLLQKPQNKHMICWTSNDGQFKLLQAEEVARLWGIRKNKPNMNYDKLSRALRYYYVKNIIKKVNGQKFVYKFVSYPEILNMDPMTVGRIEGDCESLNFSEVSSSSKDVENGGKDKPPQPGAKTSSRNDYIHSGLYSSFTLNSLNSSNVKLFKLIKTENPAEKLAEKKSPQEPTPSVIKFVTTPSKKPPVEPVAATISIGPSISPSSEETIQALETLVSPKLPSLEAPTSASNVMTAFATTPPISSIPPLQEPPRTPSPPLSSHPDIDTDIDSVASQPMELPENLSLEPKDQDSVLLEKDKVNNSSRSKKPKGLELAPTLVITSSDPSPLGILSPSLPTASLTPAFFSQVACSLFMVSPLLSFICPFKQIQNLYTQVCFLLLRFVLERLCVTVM
# Method in brief: as §1
# ETV2 = target: T10, ETV2 (Homo sapiens, UniProt O00321 1-342); settings: protein: recombinant; tags: N-terminal GST; dsDNA, one strand shown
# T10 sequence: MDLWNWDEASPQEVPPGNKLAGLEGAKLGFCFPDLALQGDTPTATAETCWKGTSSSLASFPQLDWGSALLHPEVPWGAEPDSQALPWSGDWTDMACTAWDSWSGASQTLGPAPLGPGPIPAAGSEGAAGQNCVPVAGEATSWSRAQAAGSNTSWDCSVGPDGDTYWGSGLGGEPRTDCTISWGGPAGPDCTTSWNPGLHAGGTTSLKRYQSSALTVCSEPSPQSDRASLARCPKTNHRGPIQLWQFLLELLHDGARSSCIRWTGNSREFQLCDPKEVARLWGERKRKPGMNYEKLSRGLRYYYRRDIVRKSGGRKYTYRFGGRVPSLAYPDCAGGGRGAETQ
# Method in brief: as §1
# ELF3 = target: T11, ELF3 (Homo sapiens, UniProt P78545 1-371); settings: protein: recombinant; tags: N-terminal GST; dsDNA, one strand shown
# T11 sequence: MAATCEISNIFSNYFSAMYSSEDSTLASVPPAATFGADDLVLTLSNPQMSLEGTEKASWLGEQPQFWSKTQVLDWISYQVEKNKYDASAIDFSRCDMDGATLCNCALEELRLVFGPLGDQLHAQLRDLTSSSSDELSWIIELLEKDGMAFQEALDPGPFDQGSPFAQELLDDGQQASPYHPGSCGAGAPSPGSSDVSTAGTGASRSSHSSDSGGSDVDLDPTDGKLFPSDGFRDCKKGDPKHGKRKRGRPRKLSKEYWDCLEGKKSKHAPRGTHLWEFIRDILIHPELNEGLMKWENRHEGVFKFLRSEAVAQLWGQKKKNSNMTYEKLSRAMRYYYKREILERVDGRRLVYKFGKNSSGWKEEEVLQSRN
# Method in brief: as §1
# CRX = CRX (Homo sapiens, UniProt O43186 1-299); settings: protein: recombinant; tags: N-terminal GST; dsDNA, one strand shown
# Sequence of CRX (O43186 whole entry): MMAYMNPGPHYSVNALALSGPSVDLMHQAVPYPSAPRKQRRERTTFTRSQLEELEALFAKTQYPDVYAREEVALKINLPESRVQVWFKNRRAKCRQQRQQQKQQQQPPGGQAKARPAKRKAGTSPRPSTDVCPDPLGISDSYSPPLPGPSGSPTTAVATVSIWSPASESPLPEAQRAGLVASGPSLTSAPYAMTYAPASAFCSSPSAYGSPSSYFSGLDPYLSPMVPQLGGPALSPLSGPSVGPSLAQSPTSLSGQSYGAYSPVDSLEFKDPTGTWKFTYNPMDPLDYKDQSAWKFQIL
# Method in brief: as §1
# ETV1 = ETV1 (Homo sapiens, UniProt P50549 1-477); settings: protein: recombinant; tags: N-terminal GST; dsDNA, one strand shown
# Sequence of ETV1 (P50549 whole entry): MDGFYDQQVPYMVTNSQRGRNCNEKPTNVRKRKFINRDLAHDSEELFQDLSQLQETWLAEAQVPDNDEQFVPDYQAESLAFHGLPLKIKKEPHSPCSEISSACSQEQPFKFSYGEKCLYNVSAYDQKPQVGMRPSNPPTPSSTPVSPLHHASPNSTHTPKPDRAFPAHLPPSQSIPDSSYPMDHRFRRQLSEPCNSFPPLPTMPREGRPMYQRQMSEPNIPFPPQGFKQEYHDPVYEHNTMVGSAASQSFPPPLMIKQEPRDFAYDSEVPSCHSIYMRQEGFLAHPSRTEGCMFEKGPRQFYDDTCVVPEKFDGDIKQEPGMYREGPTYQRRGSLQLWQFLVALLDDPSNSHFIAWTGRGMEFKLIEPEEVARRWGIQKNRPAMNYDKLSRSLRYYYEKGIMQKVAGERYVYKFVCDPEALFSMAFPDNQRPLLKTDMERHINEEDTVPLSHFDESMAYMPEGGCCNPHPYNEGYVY
# Method in brief: as §1
sequence,measurement,setting,value
GCTAGC,binding signal,FLI1,"1.17 fold enrichment (6-mer frequency, TF over GST control)"
same,binding signal,ELK1,"1.23 fold enrichment (6-mer frequency, TF over GST control)"
same,binding signal,GABPA,"1.18 fold enrichment (6-mer frequency, TF over GST control)"
same,binding signal,ERG,"1.22 fold enrichment (6-mer frequency, TF over GST control)"
same,binding signal,ELF1,"1.18 fold enrichment (6-mer frequency, TF over GST control)"
same,binding signal,EHF,"1.19 fold enrichment (6-mer frequency, TF over GST control)"
same,binding signal,SPI1,"1.29 fold enrichment (6-mer frequency, TF over GST control)"
same,binding signal,SPIB,"1.17 fold enrichment (6-mer frequency, TF over GST control)"
same,binding signal,ELK3,"1.22 fold enrichment (6-mer frequency, TF over GST control)"
same,binding signal,FEV,"1.31 fold enrichment (6-mer frequency, TF over GST control)"
same,binding signal,ETV5,"1.24 fold enrichment (6-mer frequency, TF over GST control)"
same,binding signal,HSF1,"1.19 fold enrichment (6-mer frequency, TF over GST control)"
same,binding signal,SPIC,"1.28 fold enrichment (6-mer frequency, TF over GST control)"
same,binding signal,ELF4,"1.3 fold enrichment (6-mer frequency, TF over GST control)"
same,binding signal,ELK4,"1.23 fold enrichment (6-mer frequency, TF over GST control)"
same,binding signal,ETV2,"1.39 fold enrichment (6-mer frequency, TF over GST control)"
same,binding signal,ELF3,"1.2 fold enrichment (6-mer frequency, TF over GST control)"
same,binding signal,CRX,"1.05 fold enrichment (6-mer frequency, TF over GST control)"
same,binding signal,ETV1,"1.24 fold enrichment (6-mer frequency, TF over GST control)"
